Pf growth 48h – Primary qHTS for delayed death inhibitors of the malarial parasite plastid, 48 hour incubation. actives 5.9% (n = 310,000). AID 504832, 2011. P. falciparum luciferase growth in erythrocytes, 48 h. Potency, µM (doses to about 28.7 µM), inactives show at the highest dose activity change, negative = inhibition, most hits filed as inhibitors; also: potency is read from the fitted curve at half-maximal effect; % is scaled to controls: 0 for no effect and ±100 for the full control effect
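Erythrocytes infected with P. falciparum carrying an integrated firefly luciferase reporter (2% hematocrit, 0.1% parasitemia final) were exposed to compounds in RPMI 1640 with 0.5% Albumax at 37 C, 5% CO2. Growth inhibition was scored as reduced luminescence.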
Pf growth 96h – Primary qHTS for delayed death inhibitors of the malarial parasite plastid, 96 hour incubation; P. falciparum luciferase reporter growth, 96 h; Potency, µM (highest dose often 28.7 µM), for the others: at the highest dose activity change, negative = inhibition, actives largely listed as inhibitors; actives 6.9% (n = 320,000); also: potency is read from the fitted curve at half-maximal effect; % is scaled to controls: 0 for no effect and ±100 for the full control effect
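Infected RBCs, 2% Hct / 0.05% parasitemia final; luciferase-reporter P. falciparum; cpd 96 h, 37 C, 5% CO2; luciferase detection reagent; luminescence.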
HCMV antiviral – qHTS Assay for inhibitors of the human cytomegalovirus (HCMV). HFF cells, HCMV-luciferase reporter, 72 h; hits give low values. activity change, negative = inhibition, % at 57.5 µM. actives 4.5% (n = 410,000). AID 1259415, 2018; in the data active = activity change below about -60%; inconclusive = no clear call, values can overlap the other calls; inactive = above about -39%; also: % is scaled to controls: 0 for no effect and ±100 for the full control effect
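Human foreskin fibroblasts infected with luciferase-reporter HCMV at MOI 1 PFU/cell, compounds at two doses. Luciferase measured 72 h post infection; normalized to buffer-only basal and Salinomycin (10uM) controls.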
Shiga inhibitor – A qHTS for Small Molecule Inhibitors of Shiga Toxin. Vero cells, Shiga toxin protein synthesis inhibition reporter. inhibition, % at 38.7 µM. actives 9.2% (n = 290,000); in the data active = inhibition mostly above about 28%, no sharp cut-off; inactive = mostly below about 43%; also: 0% is about no effect
Cycloheximide cs – Cycloheximide Counterscreen for Small Molecule Inhibitors of Shiga Toxin | cell reporter, cycloheximide protein synthesis inhibition counterscreen | max response, % | actives 12% (n = 300,000) | AID 2314, 2010; in the data active = max response mostly above about 13%, no sharp cut-off; inactive = mostly below about 14%; also: read at 38.3 µM for the half of the compounds with a filed dose; 0% is about no effect
Active calls of the source: *; ! = a repeat was not active; [ ] = dose if it differs, or a comment. Most compounds without a hit are left out; they make up all but 20% or so of the library. Unless noted, calls follow the shape of the dose curve; as a rule, active = well fitted inhibition curve with a large enough effect; inconclusive = small, poorly fitted or top-dose-only effect, or another doubt; inactive = no such curve, though single readings can be large or run the other way.

Cc1c2cnn(CC(=O)NCCN3CCOCC3)c(=O)c2c(C)n1Cc1ccc(F)cc1 was read as Pf growth 48h -5.7%, Pf growth 96h 39.5%, HCMV antiviral -72.3*, Shiga inhibitor 2.1 and Cycloheximide cs -2.2.
For O=C(/C=C/c1ccccc1)NC(NC(=S)Nc1cc(Cl)ccc1Cl)C(Cl)(Cl)Cl (stereo not given) the results were Pf growth 48h inconclusive, Pf growth 96h 10.4µM*, HCMV antiviral -1.6, Shiga inhibitor 28.1 and Cycloheximide cs 8.0.
For CC(C)(C)c1cc(N2CCOCC2)n2ncc(-c3ccc(Cl)cc3)c2n1 the results were Pf growth 48h inconclusive, Pf growth 96h inconclusive, HCMV antiviral -14.7, Shiga inhibitor 24.5 and Cycloheximide cs 30.6*.
Screening COC(=O)c1ccccc1NC(=O)C(C)Oc1ccccc1 (stereo not given) returned Pf growth 48h 7.38µM*, Pf growth 96h 1.1%, HCMV antiviral 17.6, Shiga inhibitor -3.0 and Cycloheximide cs -2.6.
`CCOc1ccc(OCCCC(=O)N2CCN(S(=O)(=O)c3ccc(Cl)cc3)CC2)cc1` gave Pf growth 48h 4.7%, Pf growth 96h 7.1% and HCMV antiviral 0.3.
`Cc1ccc(C(=O)NCc2ccc3c(c2)OCO3)cc1C` gave Pf growth 96h 36.3%, HCMV antiviral 82.6, Shiga inhibitor 55.0* and Cycloheximide cs 35.4*.
Screening N#Cc1nc(COc2ccc(-c3ccccc3)cc2)oc1NCCCN1CCOCC1 returned Pf growth 48h inconclusive, Pf growth 96h inconclusive, HCMV antiviral -20.4, Shiga inhibitor 27.2 and Cycloheximide cs 12.8.
For CCCN(CC(=O)Nc1ccccc1OC)C(=O)c1cccc(S(=O)(=O)NCc2ccccc2)c1 the results were Pf growth 48h inconclusive, Pf growth 96h 10.4µM* and HCMV antiviral -26.0.
For Cc1cccc(NC(=O)COC(=O)CCCC2=NS(=O)(=O)c3ccccc3N2)c1 the results were Pf growth 48h 0.2%, Pf growth 96h 18.1%, HCMV antiviral -104.2*!, Shiga inhibitor -3.3 and Cycloheximide cs -1.7.
For CC1Oc2ccccc2C=C1/C=N/Nc1ccc(C(=O)O)cc1 (stereo not given) the results were Pf growth 48h -37.1%, Pf growth 96h 14.5%, HCMV antiviral 7.6, Shiga inhibitor 69.9* and Cycloheximide cs 33.2*.
C=CCSc1nnc(NC(=O)c2c(CC)noc2C)s1 was read as Pf growth 48h -15.8%, Pf growth 96h 3.7% and HCMV antiviral -37.0.
Screening O=C(N/N=C/c1c[nH]c2ccccc12)c1cccc([N+](=O)[O-])c1 returned Pf growth 48h 24.8%, Pf growth 96h inconclusive, HCMV antiviral 52.2, Shiga inhibitor 16.5 and Cycloheximide cs 26.4*.
Screening CN1CCCC1CCNc1ccc2oc3ccccc3c(=O)c2c1 (stereo not given) returned Pf growth 48h 84.1%, Pf growth 96h -63.7%, HCMV antiviral -4.8, Shiga inhibitor 43.9 and Cycloheximide cs 25.3*.
Screening O=C1C2CCCN2C(c2cccs2)N1c1ccc(Cl)cc1 (stereo not given) returned Pf growth 48h 2.6%, Pf growth 96h -1.3%, HCMV antiviral -73.9*, Shiga inhibitor -18.6 and Cycloheximide cs 10.9.
CCOc1ccc(/C=N/NC(=O)c2cccc3ccccc23)c(OCC)c1 was read as Pf growth 48h -0.6%, Pf growth 96h -15.9%, HCMV antiviral 12.2, Shiga inhibitor -17.3 and Cycloheximide cs -1.9.
For CCC1=Nc2cc(C(=O)NCc3ccccc3OC)ccc2Sc2ccc(Cl)cc21 the results were HCMV antiviral -12.3.
`Cc1cc(C)cc(N(C(=O)CCC(=O)Nc2ccccn2)C(C(=O)NC(C)C)c2ccc(O)cc2)c1` (stereo not given) gave Pf growth 48h -11.9%, Pf growth 96h inconclusive, Shiga inhibitor -8.9 and Cycloheximide cs -2.6.
For COc1cccc(OCCSc2nc3ccccc3n2CC(=O)N2CCCCC2)c1 the results were HCMV antiviral -6.3.
Screening O=C(/C=C\Nc1ccc(Cl)cn1)c1ccc(Br)cc1 returned Pf growth 48h 108.3%, Pf growth 96h 8.0%, HCMV antiviral 3.4, Shiga inhibitor 35.6 and Cycloheximide cs 14.1.
For Cc1ccc2nc(COc3ccccc3NC(=O)COc3ccc(F)cc3)cc(=O)n2c1 the results were HCMV antiviral -38.8.
`Nc1[nH]c(C(=O)c2ccccc2)c(-c2ccccc2C(F)(F)F)c1C(=O)NCCc1c[nH]c2ccccc12` gave HCMV antiviral -60.5*.
Cc1ccc(NC(=O)c2ccc3snnc3c2)cc1Cl was read as HCMV antiviral 1.9.
Cc1c(C)c2c(c(C)c1O)CCC(C)(CCCC(C)CCCC(C)CCCC(C)C)O2 (stereo not given) was read as Pf growth 48h -7.2% and Pf growth 96h -6.8%.
`CCCCCCCCNC(=O)/C(C#N)=C/c1ccc(SC)cc1` gave Pf growth 48h 18.1%, Pf growth 96h -28.3%, HCMV antiviral -8.7, Shiga inhibitor -1.8 and Cycloheximide cs 6.8.
Cc1ccc(-c2nnc(SCC#CCOC(=O)c3ccco3)o2)cc1 was read as Pf growth 96h inactive, HCMV antiviral 40.3, Shiga inhibitor 47.0 and Cycloheximide cs 27.1*.
Screening Cc1ccc2c(CSc3nc4ccccc4c(=O)n3CCCO)cc(=O)oc2c1C returned Pf growth 48h inconclusive, Pf growth 96h inconclusive, HCMV antiviral -18.1, Shiga inhibitor 109.3* and Cycloheximide cs 8.7.
O=C1N(Cc2cccc(Cl)c2)C[C@@H]2C[C@@H](c3c[nH]c4ccccc34)N3CCC[C@@]123 was read as Pf growth 48h inconclusive, Pf growth 96h inconclusive, HCMV antiviral 18.9, Shiga inhibitor -3.2 and Cycloheximide cs -2.5.
Screening O=c1c2cccc3c2c(nn1-c1ccccc1)-c1ccccc1-3 returned Pf growth 48h -2.5%, Pf growth 96h inconclusive, HCMV antiviral 9.3, Shiga inhibitor -12.1 and Cycloheximide cs 0.5.
CCCc1cc(N2CCC(C(N)=O)CC2)nc(-c2ccccc2)n1 was read as Pf growth 48h 5.22µM*, Pf growth 96h 23.4%, HCMV antiviral -17.7, Shiga inhibitor -7.3 and Cycloheximide cs 7.7.
CCN(Cc1nc2cc(Cl)ccc2c(=O)[nH]1)C(=O)c1cc2c(s1)CCCCC2 was read as Pf growth 48h 32.8%, Pf growth 96h 27.0% and HCMV antiviral 59.4.
For c1cncc(-c2nc(NCc3ccc4c(c3)OCO4)c3ccccc3n2)c1 the results were Pf growth 48h 13.1µM*, Pf growth 96h 10.4µM*, HCMV antiviral 0.0, Shiga inhibitor -6.1 and Cycloheximide cs -1.2.
For COc1ccc2c(C)cc(=O)oc2c1C the results were Pf growth 96h 5.86µM*, HCMV antiviral 1.0, Shiga inhibitor 5.0 and Cycloheximide cs 5.8.

Screening results (PubChem BioAssay)
